# Laboratory results reported in publication PMC7862700, “An all-to-all approach to the identification of sequence-specific readers for epigenetic DNA modifications on cytosine”.
# What was measured:
# Assay in all cases: DAPPL (digital affinity profiling via proximity ligation, sequencing); 10 mM Tris-HCl pH 7.5, 50 mM NaCl, 1 mM DTT, 4% glycerol, room temperature, 30 min; GST-TFs on glutathione beads, 16-mer random dsDNA library, 0.1% formaldehyde crosslink after washing; high values mean tight binding
# FLI1 = target: T1, FLI1 (Homo sapiens, UniProt Q01543 1-452); settings: protein: recombinant; tags: N-terminal GST; dsDNA, one strand shown
# T1 sequence: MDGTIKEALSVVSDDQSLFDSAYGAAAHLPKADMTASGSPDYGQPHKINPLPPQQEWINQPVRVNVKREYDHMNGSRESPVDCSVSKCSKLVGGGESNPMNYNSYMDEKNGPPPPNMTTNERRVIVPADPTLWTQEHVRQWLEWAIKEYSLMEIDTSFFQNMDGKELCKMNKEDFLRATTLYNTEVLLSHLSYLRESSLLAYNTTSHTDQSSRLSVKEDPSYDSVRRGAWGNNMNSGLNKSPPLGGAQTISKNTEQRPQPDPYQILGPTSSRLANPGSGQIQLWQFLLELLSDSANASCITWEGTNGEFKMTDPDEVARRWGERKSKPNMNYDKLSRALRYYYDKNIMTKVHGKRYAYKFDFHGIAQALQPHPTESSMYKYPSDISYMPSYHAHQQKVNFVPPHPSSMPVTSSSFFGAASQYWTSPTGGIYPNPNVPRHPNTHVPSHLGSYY
# Method in brief: (§1)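 Binding signal is defined as a hexamer's read frequency for one factor over its frequency for the tag-only sample. To obtain reads, GST-fused human transcription factors were expressed in yeast, captured on glutathione beads, barcoded with DNA and pooled with that sample. Pools met 200 nmole of a 16-mer random double-stranded DNA library in Tris/NaCl/DTT/glycerol buffer for 30 min at room temperature before washing, 0.1% formaldehyde crosslinking, proximity ligation (BsaI/T4 ligase, 1 h, 37 °C), PCR and Illumina NextSeq500 sequencing.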
# ELK1 = target: T2, ELK1 (Homo sapiens, UniProt P19419 1-428); settings: protein: recombinant; tags: N-terminal GST; dsDNA, one strand shown
# T2 sequence: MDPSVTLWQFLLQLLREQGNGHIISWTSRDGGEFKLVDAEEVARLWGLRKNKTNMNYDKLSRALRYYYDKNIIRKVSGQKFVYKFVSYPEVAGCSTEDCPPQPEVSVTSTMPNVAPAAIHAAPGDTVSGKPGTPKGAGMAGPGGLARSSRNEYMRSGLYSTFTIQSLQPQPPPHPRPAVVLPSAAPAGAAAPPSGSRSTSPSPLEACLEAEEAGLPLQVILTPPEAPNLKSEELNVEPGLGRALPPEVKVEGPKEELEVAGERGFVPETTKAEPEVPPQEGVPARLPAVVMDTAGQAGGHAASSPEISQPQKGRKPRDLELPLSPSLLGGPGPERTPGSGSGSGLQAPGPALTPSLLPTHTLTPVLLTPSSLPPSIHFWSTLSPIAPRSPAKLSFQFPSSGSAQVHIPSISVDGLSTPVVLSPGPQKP
# Method in brief: as §1
# GABPA = target: T3, GABPA (Homo sapiens, UniProt Q06546 1-454); settings: protein: recombinant; tags: N-terminal GST; dsDNA, one strand shown
# T3 sequence: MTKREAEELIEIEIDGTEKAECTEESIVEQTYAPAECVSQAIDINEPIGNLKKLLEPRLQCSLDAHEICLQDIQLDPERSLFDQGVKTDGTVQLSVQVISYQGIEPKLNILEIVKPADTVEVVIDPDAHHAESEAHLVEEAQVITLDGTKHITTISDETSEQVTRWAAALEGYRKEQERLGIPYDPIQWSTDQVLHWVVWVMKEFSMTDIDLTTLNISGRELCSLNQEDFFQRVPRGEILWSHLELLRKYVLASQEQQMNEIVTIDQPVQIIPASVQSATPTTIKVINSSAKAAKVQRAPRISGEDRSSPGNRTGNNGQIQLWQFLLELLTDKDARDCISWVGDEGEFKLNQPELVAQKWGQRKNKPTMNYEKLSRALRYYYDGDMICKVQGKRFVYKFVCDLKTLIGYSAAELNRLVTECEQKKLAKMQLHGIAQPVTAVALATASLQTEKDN
# Method in brief: as §1
# ERG = target: T4, ERG (Homo sapiens, UniProt P11308 1-479); settings: protein: recombinant; tags: N-terminal GST; dsDNA, one strand shown
# T4 sequence: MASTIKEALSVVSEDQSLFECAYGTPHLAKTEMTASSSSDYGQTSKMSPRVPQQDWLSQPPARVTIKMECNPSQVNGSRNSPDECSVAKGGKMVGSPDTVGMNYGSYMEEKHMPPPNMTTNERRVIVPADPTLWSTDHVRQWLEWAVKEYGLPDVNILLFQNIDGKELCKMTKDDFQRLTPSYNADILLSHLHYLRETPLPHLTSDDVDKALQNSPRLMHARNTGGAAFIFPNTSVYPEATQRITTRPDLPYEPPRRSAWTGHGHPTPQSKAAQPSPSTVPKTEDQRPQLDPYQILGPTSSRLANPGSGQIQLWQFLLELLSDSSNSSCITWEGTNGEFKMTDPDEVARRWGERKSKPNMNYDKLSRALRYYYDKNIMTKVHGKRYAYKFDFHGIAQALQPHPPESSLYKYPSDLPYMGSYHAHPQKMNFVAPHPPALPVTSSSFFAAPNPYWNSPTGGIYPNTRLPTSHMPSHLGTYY
# Method in brief: as §1
# ELF1 = ELF1 (Homo sapiens, UniProt P32519 1-619); settings: protein: recombinant; tags: N-terminal GST; dsDNA, one strand shown
# Method in brief: as §1
# EHF = target: T5, EHF (Homo sapiens, UniProt Q9NZC4 1-300); settings: protein: recombinant; tags: N-terminal GST; dsDNA, one strand shown
# T5 sequence: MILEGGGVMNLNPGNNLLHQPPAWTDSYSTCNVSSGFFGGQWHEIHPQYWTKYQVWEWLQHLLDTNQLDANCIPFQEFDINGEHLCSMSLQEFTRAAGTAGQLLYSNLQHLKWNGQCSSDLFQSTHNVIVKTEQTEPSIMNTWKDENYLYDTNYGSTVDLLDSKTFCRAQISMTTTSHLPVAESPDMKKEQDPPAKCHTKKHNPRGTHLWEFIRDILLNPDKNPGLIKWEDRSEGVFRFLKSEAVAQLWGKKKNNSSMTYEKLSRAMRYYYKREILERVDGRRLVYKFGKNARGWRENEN
# Method in brief: as §1
# SPI1 = SPI1 (Homo sapiens, UniProt P17947 1-270); settings: protein: recombinant; tags: N-terminal GST; dsDNA, one strand shown
# Method in brief: as §1
# SPIB = SPIB (Homo sapiens, UniProt Q01892 1-262); settings: protein: recombinant; tags: N-terminal GST; dsDNA, one strand shown
# Method in brief: as §1
# ELK3 = target: T6, ELK3 (Homo sapiens, UniProt P41970 1-407); settings: protein: recombinant; tags: N-terminal GST; dsDNA, one strand shown
# T6 sequence: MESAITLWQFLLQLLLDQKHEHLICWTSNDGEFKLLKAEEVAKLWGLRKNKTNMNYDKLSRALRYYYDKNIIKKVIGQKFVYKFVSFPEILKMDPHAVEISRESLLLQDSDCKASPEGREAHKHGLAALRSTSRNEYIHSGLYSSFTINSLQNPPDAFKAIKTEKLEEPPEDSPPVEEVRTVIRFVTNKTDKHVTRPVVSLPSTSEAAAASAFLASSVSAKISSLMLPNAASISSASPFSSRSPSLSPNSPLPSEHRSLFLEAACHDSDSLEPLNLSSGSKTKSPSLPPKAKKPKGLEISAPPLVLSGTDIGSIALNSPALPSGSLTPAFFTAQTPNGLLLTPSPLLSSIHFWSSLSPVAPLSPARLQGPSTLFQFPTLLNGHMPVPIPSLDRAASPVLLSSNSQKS
# Method in brief: as §1
# FEV = target: T7, FEV (Homo sapiens, UniProt Q99581 1-238); settings: protein: recombinant; tags: N-terminal GST; dsDNA, one strand shown
# T7 sequence: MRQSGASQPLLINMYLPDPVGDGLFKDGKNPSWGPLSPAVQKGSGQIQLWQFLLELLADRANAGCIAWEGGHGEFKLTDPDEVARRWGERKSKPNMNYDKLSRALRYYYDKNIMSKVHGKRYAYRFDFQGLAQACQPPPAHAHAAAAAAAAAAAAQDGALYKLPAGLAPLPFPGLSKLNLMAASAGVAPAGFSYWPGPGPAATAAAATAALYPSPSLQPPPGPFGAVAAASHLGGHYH
# Method in brief: as §1
# ETV5 = ETV5 (Homo sapiens, UniProt P41161 1-510); settings: protein: recombinant; tags: N-terminal GST; dsDNA, one strand shown
# Method in brief: as §1
# HSF1 = HSF1 (Homo sapiens, UniProt Q00613 1-529); settings: protein: recombinant; tags: N-terminal GST; chain copies: 3; dsDNA, one strand shown
# Method in brief: as §1
# SPIC = target: T8, SPIC (Homo sapiens, UniProt Q8N5J4 1-248); settings: protein: recombinant; tags: N-terminal GST; dsDNA, one strand shown
# T8 sequence: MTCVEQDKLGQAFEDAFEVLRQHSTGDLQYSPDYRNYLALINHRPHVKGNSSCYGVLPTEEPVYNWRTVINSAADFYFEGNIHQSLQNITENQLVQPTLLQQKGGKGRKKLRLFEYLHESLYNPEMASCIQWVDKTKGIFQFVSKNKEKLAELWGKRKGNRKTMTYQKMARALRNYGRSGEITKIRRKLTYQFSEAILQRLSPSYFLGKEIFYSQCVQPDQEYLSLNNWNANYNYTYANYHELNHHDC
# Method in brief: as §1
# ELF4 = ELF4 (Homo sapiens, UniProt Q99607 1-663); settings: protein: recombinant; tags: N-terminal GST; dsDNA, one strand shown
# Method in brief: as §1
# ELK4 = target: T9, ELK4 (Homo sapiens, UniProt P28324-2 1-405); settings: protein: recombinant; tags: N-terminal GST; dsDNA, one strand shown
# T9 sequence: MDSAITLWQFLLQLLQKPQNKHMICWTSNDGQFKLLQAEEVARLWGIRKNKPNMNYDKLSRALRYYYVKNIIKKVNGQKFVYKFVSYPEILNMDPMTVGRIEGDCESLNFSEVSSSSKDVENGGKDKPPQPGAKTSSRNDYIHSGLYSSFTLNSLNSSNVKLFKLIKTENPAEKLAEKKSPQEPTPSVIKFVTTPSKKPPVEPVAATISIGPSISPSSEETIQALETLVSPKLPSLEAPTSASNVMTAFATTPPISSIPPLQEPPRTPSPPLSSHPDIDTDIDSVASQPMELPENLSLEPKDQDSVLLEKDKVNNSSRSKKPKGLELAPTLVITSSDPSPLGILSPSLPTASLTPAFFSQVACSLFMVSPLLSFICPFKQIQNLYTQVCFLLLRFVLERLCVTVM
# Method in brief: as §1
# ETV2 = target: T10, ETV2 (Homo sapiens, UniProt O00321 1-342); settings: protein: recombinant; tags: N-terminal GST; dsDNA, one strand shown
# T10 sequence: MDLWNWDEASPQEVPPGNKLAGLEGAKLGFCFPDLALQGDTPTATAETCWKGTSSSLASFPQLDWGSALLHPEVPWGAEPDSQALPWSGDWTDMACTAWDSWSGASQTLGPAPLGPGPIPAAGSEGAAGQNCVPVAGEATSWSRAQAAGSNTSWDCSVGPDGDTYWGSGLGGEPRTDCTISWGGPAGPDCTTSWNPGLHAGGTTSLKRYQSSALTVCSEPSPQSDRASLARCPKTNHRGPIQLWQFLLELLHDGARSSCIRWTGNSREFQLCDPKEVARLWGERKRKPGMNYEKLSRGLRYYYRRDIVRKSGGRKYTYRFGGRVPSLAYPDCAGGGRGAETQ
# Method in brief: as §1
# CRX = CRX (Homo sapiens, UniProt O43186 1-299); settings: protein: recombinant; tags: N-terminal GST; dsDNA, one strand shown
# Method in brief: as §1
# ETV1 = ETV1 (Homo sapiens, UniProt P50549 1-477); settings: protein: recombinant; tags: N-terminal GST; dsDNA, one strand shown
# Method in brief: as §1
# Chain of HSF1 (Q00613 whole entry): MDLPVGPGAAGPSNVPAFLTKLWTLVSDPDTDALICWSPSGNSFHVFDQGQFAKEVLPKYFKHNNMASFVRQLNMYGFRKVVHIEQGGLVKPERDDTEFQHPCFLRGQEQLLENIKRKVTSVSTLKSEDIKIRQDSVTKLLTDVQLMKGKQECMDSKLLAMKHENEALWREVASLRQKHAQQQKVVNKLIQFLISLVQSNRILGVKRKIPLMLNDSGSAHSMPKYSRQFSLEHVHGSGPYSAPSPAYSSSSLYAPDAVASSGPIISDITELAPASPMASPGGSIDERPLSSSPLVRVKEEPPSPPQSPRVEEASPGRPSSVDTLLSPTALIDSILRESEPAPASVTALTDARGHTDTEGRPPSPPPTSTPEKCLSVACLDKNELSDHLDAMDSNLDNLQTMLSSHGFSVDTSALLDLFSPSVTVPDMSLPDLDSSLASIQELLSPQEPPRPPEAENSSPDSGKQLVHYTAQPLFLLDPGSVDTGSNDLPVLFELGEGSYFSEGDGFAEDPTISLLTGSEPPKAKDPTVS
# Chain of ETV1 (P50549 whole entry): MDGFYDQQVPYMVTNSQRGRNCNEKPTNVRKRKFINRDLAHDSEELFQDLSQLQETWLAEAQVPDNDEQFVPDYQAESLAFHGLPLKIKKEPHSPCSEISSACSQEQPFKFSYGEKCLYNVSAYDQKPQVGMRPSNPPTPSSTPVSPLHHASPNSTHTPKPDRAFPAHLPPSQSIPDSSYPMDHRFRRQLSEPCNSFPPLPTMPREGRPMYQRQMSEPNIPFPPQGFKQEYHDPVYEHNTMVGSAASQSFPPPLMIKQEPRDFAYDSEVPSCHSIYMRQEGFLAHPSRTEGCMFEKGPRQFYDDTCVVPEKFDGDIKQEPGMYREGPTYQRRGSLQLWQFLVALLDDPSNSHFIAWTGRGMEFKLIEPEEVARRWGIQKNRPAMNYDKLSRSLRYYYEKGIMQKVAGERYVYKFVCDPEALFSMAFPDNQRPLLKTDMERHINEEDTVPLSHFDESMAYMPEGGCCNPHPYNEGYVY
# Chain of ELF1 (P32519 whole entry): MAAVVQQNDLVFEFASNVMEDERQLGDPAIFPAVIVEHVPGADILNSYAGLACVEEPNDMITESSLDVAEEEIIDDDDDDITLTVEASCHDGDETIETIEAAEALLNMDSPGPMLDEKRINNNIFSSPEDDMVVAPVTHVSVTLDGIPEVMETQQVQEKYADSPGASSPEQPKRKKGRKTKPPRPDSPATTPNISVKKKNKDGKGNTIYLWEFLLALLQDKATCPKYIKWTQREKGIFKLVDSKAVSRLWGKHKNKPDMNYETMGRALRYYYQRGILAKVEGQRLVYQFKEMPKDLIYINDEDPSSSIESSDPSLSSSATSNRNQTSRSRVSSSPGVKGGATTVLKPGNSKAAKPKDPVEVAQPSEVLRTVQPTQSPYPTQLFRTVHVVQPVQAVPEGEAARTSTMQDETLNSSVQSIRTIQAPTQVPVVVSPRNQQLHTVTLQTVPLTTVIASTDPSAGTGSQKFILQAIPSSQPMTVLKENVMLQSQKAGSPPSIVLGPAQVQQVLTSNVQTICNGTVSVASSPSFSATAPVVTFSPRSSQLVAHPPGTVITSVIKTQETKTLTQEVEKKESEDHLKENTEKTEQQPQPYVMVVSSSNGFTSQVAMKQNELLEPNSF
# Chain of ELF4 (Q99607 whole entry): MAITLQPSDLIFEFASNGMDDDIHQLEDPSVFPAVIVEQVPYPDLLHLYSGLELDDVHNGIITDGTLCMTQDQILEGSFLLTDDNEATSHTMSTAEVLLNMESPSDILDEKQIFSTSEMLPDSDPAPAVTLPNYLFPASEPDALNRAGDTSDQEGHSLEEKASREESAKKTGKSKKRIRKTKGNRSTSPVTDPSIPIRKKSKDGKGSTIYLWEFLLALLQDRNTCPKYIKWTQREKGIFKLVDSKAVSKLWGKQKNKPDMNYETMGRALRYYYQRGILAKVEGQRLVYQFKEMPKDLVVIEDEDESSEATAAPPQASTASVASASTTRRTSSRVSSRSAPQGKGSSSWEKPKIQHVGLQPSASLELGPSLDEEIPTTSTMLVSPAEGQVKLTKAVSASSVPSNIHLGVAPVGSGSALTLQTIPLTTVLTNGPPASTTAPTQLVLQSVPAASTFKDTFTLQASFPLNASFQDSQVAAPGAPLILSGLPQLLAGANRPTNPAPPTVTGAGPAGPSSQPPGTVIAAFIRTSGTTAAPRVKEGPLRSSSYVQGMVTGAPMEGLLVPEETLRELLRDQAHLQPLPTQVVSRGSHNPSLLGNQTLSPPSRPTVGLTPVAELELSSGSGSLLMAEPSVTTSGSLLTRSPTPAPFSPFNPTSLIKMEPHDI
# Chain of SPIB (Q01892 whole entry): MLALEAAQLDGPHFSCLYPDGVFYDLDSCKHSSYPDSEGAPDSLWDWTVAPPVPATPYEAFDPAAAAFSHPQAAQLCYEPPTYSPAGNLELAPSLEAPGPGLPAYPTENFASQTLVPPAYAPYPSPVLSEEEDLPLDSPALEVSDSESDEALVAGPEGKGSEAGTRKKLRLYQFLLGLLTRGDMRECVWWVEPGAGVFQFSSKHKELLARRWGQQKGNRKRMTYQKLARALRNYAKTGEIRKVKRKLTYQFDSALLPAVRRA
# Chain of ETV5 (P41161 whole entry): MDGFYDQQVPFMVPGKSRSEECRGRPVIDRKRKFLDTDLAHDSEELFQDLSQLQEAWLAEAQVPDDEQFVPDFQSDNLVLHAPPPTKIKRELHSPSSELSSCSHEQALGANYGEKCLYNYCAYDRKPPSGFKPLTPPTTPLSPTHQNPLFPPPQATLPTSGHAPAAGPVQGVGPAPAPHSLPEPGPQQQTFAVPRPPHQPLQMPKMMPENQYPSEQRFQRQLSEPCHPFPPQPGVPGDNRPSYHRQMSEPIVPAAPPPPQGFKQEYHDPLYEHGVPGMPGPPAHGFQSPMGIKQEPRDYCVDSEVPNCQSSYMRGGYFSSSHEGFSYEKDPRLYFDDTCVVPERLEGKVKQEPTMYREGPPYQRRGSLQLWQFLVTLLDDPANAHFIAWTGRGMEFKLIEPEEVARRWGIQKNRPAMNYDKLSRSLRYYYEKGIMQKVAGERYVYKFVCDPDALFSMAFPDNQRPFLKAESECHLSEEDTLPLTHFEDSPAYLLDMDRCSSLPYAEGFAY
# Chain of CRX (O43186 whole entry): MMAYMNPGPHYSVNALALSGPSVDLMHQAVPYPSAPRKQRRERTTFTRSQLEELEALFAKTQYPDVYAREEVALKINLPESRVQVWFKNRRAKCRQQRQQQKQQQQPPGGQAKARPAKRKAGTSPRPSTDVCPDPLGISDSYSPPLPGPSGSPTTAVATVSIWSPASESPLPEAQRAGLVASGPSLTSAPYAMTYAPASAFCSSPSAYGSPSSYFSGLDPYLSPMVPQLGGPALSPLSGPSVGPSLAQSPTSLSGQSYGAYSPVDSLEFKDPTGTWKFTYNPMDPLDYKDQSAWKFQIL
sequence,measurement,setting,value
AAGCAC,binding signal,FLI1,"1.14 fold enrichment (6-mer frequency, TF over GST control)"
same,binding signal,ELK1,"1.14 fold enrichment (6-mer frequency, TF over GST control)"
same,binding signal,GABPA,"1.15 fold enrichment (6-mer frequency, TF over GST control)"
same,binding signal,ERG,"1.19 fold enrichment (6-mer frequency, TF over GST control)"
same,binding signal,ELF1,"1.18 fold enrichment (6-mer frequency, TF over GST control)"
same,binding signal,EHF,"1.07 fold enrichment (6-mer frequency, TF over GST control)"
same,binding signal,SPI1,"1.18 fold enrichment (6-mer frequency, TF over GST control)"
same,binding signal,SPIB,"1.18 fold enrichment (6-mer frequency, TF over GST control)"
same,binding signal,ELK3,"1.31 fold enrichment (6-mer frequency, TF over GST control)"
same,binding signal,FEV,"1.23 fold enrichment (6-mer frequency, TF over GST control)"
same,binding signal,ETV5,"1.12 fold enrichment (6-mer frequency, TF over GST control)"
same,binding signal,HSF1,"1.04 fold enrichment (6-mer frequency, TF over GST control)"
same,binding signal,SPIC,"1.09 fold enrichment (6-mer frequency, TF over GST control)"
same,binding signal,ELF4,"1.2 fold enrichment (6-mer frequency, TF over GST control)"
same,binding signal,ELK4,"1.12 fold enrichment (6-mer frequency, TF over GST control)"
same,binding signal,ETV2,"1.22 fold enrichment (6-mer frequency, TF over GST control)"
same,binding signal,CRX,"1.09 fold enrichment (6-mer frequency, TF over GST control)"
same,binding signal,ETV1,"1.14 fold enrichment (6-mer frequency, TF over GST control)"
